Assay [1] can be described thus: qHTS of pediatric cancer cell lines to identify multiple opportunities for drug repurposing: Primary screen for A673 cells (AID 1347092). Also: nearly all actives have a fitted effect of over 45% in size. Also: potency is read from the fitted curve at half-maximal effect. Summed up:
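Cell viability of A673 measured by CellTiter-Glo ATP luminescence after 48 hours compound exposure. Dilution series spanned 0.78 nM to 46 µM (MIPE, 11-point) or 0.59 nM to 46 µM (NPC, 8-point); bortezomib 2.3 uM positive control.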
(In general: Quantitative high-throughput screening tests each substance at several concentrations.)

The nature of assay [2]: qHTS of pediatric cancer cell lines to identify multiple opportunities for drug repurposing: Primary screen for SK-N-MC cells (AID 1347093). Also: potency is read from the fitted curve at half-maximal effect. Summed up: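 Metabolically active cells were quantified by ATP-dependent luminescence (CellTiter-Glo, 15 min at room temperature) following 48 h treatment. Cells had been plated at 500-1,000 per well and settled for 5 h beforehand.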

The nature of assay [3]: qHTS of pediatric cancer cell lines to identify multiple opportunities for drug repurposing: Primary screen for BT-37 cells (AID 1347094). Also: potency is read from the fitted curve at half-maximal effect. Summed up: (§1)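 Viability was measured as metabolically active cells after 48 hours of treatment, read by CellTiter-Glo luminescence. Compounds were tested at multiple final concentrations, giving concentration-response curves.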
The nature of assay [4]: qHTS of pediatric cancer cell lines to identify multiple opportunities for drug repurposing: Primary screen for NB-EBc1 cells (AID 1347095). Also: potency is read from the fitted curve at half-maximal effect. Summed up: as §1
Assay [5] in a line: qHTS of pediatric cancer cell lines to identify multiple opportunities for drug repurposing: Primary screen for Saos-2 cells (AID 1347097). Also: nearly all actives have a fitted effect of over 40% in size. Also: potency is read from the fitted curve at half-maximal effect. Summed up: as §1
Assay [6] can be described thus: qHTS of pediatric cancer cell lines to identify multiple opportunities for drug repurposing: Primary screen for SK-N-SH cells (AID 1347098). Also: nearly all actives have a fitted effect of over 65% in size. Also: potency is read from the fitted curve at half-maximal effect. Summed up:
(§2)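 Cells (500-1,000/well) rested 5 h, then received compounds for 48 h; metabolically active cells were measured by CellTiter-Glo luminescence. Final concentrations spanned up to 46 µM (MIPE, 11-point) or 0.59 nM-46 µM (NPC, 8-point) in primary screens, 11-point in follow-ups.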

Assay [7] is described as follows: qHTS of pediatric cancer cell lines to identify multiple opportunities for drug repurposing: Primary screen for NB1643 cells (AID 1347099). Also: nearly all actives have a fitted effect of over 50% in size. Also: potency is read from the fitted curve at half-maximal effect. In short, it runs like this:
as §1

The nature of assay [8]: qHTS of pediatric cancer cell lines to identify multiple opportunities for drug repurposing: Primary screen for LAN-5 cells (AID 1347100). Also: potency is read from the fitted curve at half-maximal effect. Summed up: (§3)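 Viability after 48 h compound treatment at 37C, 500-1,000 cells/well, read as ATP luminescence with CellTiter-Glo. Primary screens used 11-point (MIPE, 0.78 nM-46 µM) or 8-point (NPC, 0.59 nM-46 µM) final concentrations; follow-up screens used 11-point dilutions.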

The nature of assay [9]: qHTS of pediatric cancer cell lines to identify multiple opportunities for drug repurposing: Primary screen for BT-12 cells (AID 1347101). Also: nearly all actives have a fitted effect of over 25% in size. Also: potency is read from the fitted curve at half-maximal effect. Summed up:
as §2

A short description of assay [10]: qHTS of pediatric cancer cell lines to identify multiple opportunities for drug repurposing: Primary screen for Rh18 cells (AID 1347102). Also: nearly all actives have a fitted effect of over 65% in size. Also: potency is read from the fitted curve at half-maximal effect. In short, it runs like this: as §3
The nature of assay [11]: qHTS of pediatric cancer cell lines to identify multiple opportunities for drug repurposing: Primary screen for OHS-50 cells (AID 1347103). Also: nearly all actives have a fitted effect of over 40% in size. Also: potency is read from the fitted curve at half-maximal effect. Summed up:
as §2

Assay [12] is described as follows: qHTS of pediatric cancer cell lines to identify multiple opportunities for drug repurposing: Primary screen for RD cells (AID 1347104). Also: nearly all actives have a fitted effect of over 55% in size. Also: potency is read from the fitted curve at half-maximal effect. In short, it runs like this:
as §1

Assay [13] can be described thus: qHTS of pediatric cancer cell lines to identify multiple opportunities for drug repurposing: Primary screen for MG 63 (6-TG R) cells (AID 1347105). Also: nearly all actives have a fitted effect of over 50% in size. Also: potency is read from the fitted curve at half-maximal effect. Summed up:
as §1

Assay [14] in a line: qHTS of pediatric cancer cell lines to identify multiple opportunities for drug repurposing: Primary screen for Rh41 cells (AID 1347108). Also: nearly all actives have a fitted effect of over 70% in size. Also: potency is read from the fitted curve at half-maximal effect. Summed up: as §1
The nature of assay [15]: qHTS of pediatric cancer cell lines to identify multiple opportunities for drug repurposing: Confirmatory screen for NB1643 cells (AID 1347109). Also: potency is read from the fitted curve at half-maximal effect; nearly all actives have a fitted effect of over 45% in size. In short, it runs like this: as §3
Assay [16] is described as follows: qHTS of pediatric cancer cell lines to identify multiple opportunities for drug repurposing: Confirmatory screen for A673 cells (AID 1347110). Also: potency is read from the fitted curve at half-maximal effect; nearly all actives have a fitted effect of over 65% in size. In short, it runs like this: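 Viability was read as ATP luminescence (CellTiter-Glo) after 48 h of compound exposure at 37 C in A673 cells seeded at 500-1,000/well. Titrations reached 46 uM final, with 11 points in the confirmatory screen. Concentration-response curves were fitted directly.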

Assay [17] in a line: qHTS of pediatric cancer cell lines to identify multiple opportunities for drug repurposing: Confirmatory screen for SK-N-MC cells (AID 1347111).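 Also: cells exposed to compound for 48 h before the readout; nearly all actives have a fitted effect of over 70% in size.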 Also: potency is read from the fitted curve at half-maximal effect. Summed up: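 SK-N-MC cells at 500-1,000 cells/well in growth media were pre-incubated 5 h, then exposed to compounds at 11-point dilutions for 48 h at 37 degrees C, 5% CO2. Viability was read as CellTiter-Glo luminescence.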
Assay [18] can be described thus: qHTS of pediatric cancer cell lines to identify multiple opportunities for drug repurposing: Primary screen for Rh30 cells (AID 1347107). Also: nearly all actives have a fitted effect of over 75% in size. Also: potency is read from the fitted curve at half-maximal effect. In short, it runs like this: as §3
Assay [19] is described as follows: qHTS of pediatric cancer cell lines to identify multiple opportunities for drug repurposing: Primary screen for control Hh wild type fibroblast cells (AID 1347106).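 Also: series mostly up to about 46 µM; a drop in luminescence marks cytotoxicity and a rise apparent proliferation; nearly all actives have a fitted effect of over 55% in size.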 In short, it runs like this:
as §3

Records with an inconclusive call do not appear. Calls of active or inactive are those of the source. Calls follow the shape of the dose curve; as a rule, active = well fitted curve in the direction sought with a large enough effect; inconclusive = small, poorly fitted or top-dose-only effect, or another doubt; inactive = no such curve, though single readings can be large; an effect the other way counts as inactive or inconclusive.

Take `COc1cc(O)c2c(c1)C1OC1C[C@H](O)[C@H](O)C(=O)C=CC[C@H](C)OC2=O` (some centres undefined): the Potency in assay [1] is 5.9 µM (active); in [2] it was 2350 nM (active); in assay [3], 19300 nM (active); in assay [4], 5900 nM (active); in [5], 10.5 µM (active); in assay [6], 6.07 µM (active). The Potency in assay [7] was 2.96 µM (active); in assay [8], 5.26 µM (active); in assay [9] it was 13700 nM (active); in assay [10], 16.6 µM (active); in assay [11] it was 19300 nM (active); in assay [12], 2.35 µM (active). Moreover, the Potency in assay [13] is 18.7 µM (active); in assay [14], 11800 nM (active); in assay [15], 4.65 µM (active); in assay [16], 11.7 µM (active); in assay [17] it was 9.27 µM (active).
For the compound `Cc1ccc2nc(NCCN)c3ncc(C)n3c2c1`, the Potency was 1.87 µM (active) in [1]; 1660 nM (active) in [2]; 24300 nM (active) in [3]; 7430 nM (active) in assay [4]; 14.8 µM (active) in assay [5]; 6.81 µM (active) in assay [6]. Moreover, the Potency in assay [7] is 5.9 µM (active); in [9], 34300 nM (active); in assay [11], 24300 nM (active); in [12], 13.2 µM (active); in assay [13], 18.7 µM (active); in assay [14] it was 18700 nM (active).
Take `COc1cccc2c1C(=O)c1c(O)c3c(c(O)c1C2=O)C[C@@](O)(C(=O)CO)C[C@H]3O[C@H]1C[C@H](N)[C@H](O)[C@H](C)O1`: the Potency in assay [1] was 0.235 µM (active); in assay [2], 105 nM (active); in assay [3], 122 nM (active); in [4], 46.9 nM (active); in assay [5] it was 1.32 µM (active); in assay [6], 0.242 µM (active). For the same compound, the Potency in assay [7] is 0.526 µM (active); in assay [9], 485 nM (active); in [11] it was 611 nM (active); in assay [12], 0.833 µM (active); in assay [14], 743 nM (active); in assay [15], 0.522 µM (active). Moreover, the Potency in assay [16] was 0.928 µM (active); in assay [17] it was 0.414 µM (active). Also, the Potency entry in [18] was “inactive”.
In the case of `CCc1cnn2c(NCc3ccc[n+]([O-])c3)cc(N3CCCC[C@@H]3CCO)nc12`, the Potency in [1] was 0.0148 µM (active); in assay [2], 29.6 nM (active); in [3] it was 38.5 nM (active); in [4], 18.7 nM (active); in assay [5], 0.0235 µM (active); in assay [6], 0.0383 µM (active). In addition, the Potency is 43.2 nM (active) in [9], 0.0332 µM (active) in [12] and 74.3 nM (active) in assay [14]. Besides, the Potency result in assay [18] is “inactive”.
Consider `CCC(C(=O)O)C1CCC(C)C(C(C)C(O)C(C)C(=O)C(CC)C2OC3(C=CC(O)[C@@]4(CC[C@](C)(C5CC[C@@](O)(CC)C(C)O5)O4)O3)C(C)CC2C)O1` (some centres undefined), for which the Potency in assay [1] was 2.35 µM (active); in assay [2], 187 nM (active); in assay [3] it was 611 nM (active); in [4], 296 nM (active); in assay [5], 9.35 µM (active); in assay [6], 12.1 µM (active). The Potency in assay [7] is 1.66 µM (active); in assay [8], 1.05 µM (active); in [9], 385 nM (active); in assay [10], 5.9 µM (active); in [11], 432 nM (active); in assay [12] it was 4.18 µM (active). Moreover, the Potency was 18.7 µM (active) in assay [13], 1.17 µM (active) in assay [15] and 5.85 µM (active) in assay [16]. In addition, the Potency entry in assay [18] and in assay [17] was “inactive” throughout.
With `O=C1NC(=O)C(=Cc2ccc3nccc(-c4ccncc4)c3c2)S1`, the Potency was 0.187 µM (active) in assay [1]; 16.6 nM (active) in assay [2]; 432 nM (active) in assay [3]; 118 nM (active) in [4]; 0.372 µM (active) in assay [5]; 1.36 µM (active) in [6]. In addition, the Potency in assay [7] was 1.32 µM (active); in assay [8], 0.743 µM (active); in assay [9], 385 nM (active); in assay [10], 0.469 µM (active); in assay [11], 38.5 nM (active); in assay [12] it was 0.372 µM (active). The Potency is 0.0743 µM (active) in assay [13]; 1.48 µM (active) in [18]; 590 nM (active) in assay [14]; 6.57 µM (active) in [15]; 4.65 µM (active) in [16].
On to `Cn1cc(C[C@@H](N)C(=O)O)c2ccccc21`, for which the Potency entry in assay [1], in assay [2], in assay [3], in assay [4], in assay [5] and in assay [6] was “inactive” each time. The Potency result in [7], in [8], in [9], in assay [10], in [11] and in assay [12] was “inactive” in each case. Moreover, the Potency entry in [13], in assay [19], in assay [18] and in assay [14] was “inactive” in each case.

The values are drawn from PubChem BioAssay (NCATS).
